This is an account of results in PubChem BioAssay AID652141 (The Scripps Research Institute Molecular Screening Center, 2013).

About 4,500 (80%) of roughly 5,600 compounds were called active. The set was probably picked from earlier hits. The list is a sample of the results. A number with no mark means an inactive call. No stated cut-off is given here; in the data, active means inhibition above about 10%; inactive means the rest.

This assay is described as follows: GDH-TPI coupling enzyme inhibitors, artefact control for M. tuberculosis FBA inhibitor project, biochemical, fluorescence, high throughput (AID 652141). To be noted: GDH-TPI coupled enzyme counterscreen, at 1 µM, active compounds read high. In general terms: Counterscreens check selectivity or assay interference.
In the case of `CCOC(=O)Cc1c(C)nc2c(C#N)c(C)nn2c1C`, the inhibition (commonly the change of the read-out against control, counted positive when it falls) was 39.1% (active).

With `Cc1cccc(NC(=O)c2sc3nc(N4CCOCC4)c4c(c3c2N)CCCC4)c1`, the inhibition is 77% (active).

`COc1ccc(-c2nc3cc(C)ccn3c2NC2CCCCC2)cc1SC1CCCCC1`: the inhibition was 41.2% (active).

As for `Brc1cnc2ccccc2c1N1CCCCC1`, the inhibition was 60.2% (active).

`COCC(C)OC(=O)c1c(N)n(CCCN2CCOCC2)c2nc3ccccc3nc12` (centres undefined): the inhibition was -2.55%.

In the case of `CCCc1cc(=O)oc2c(C)c(OCC(=O)N3CCC(C(=O)O)CC3)ccc12`, the inhibition was -7.26%.

As for `CCCC/C=C/c1cccc2nncn12`, the inhibition is 54% (active).

On to `COc1ccc(NC(=O)CN(C)C(=O)c2cc(-c3ccc(C)o3)nc3ccccc23)cc1`, for which the inhibition is 61.4% (active).

Consider `Cc1nc2ccc(NC(=O)N3CCC(c4ccccc4)C3)cc2nc1C` (centres undefined), for which the inhibition is 70.1% (active).

In the case of `O=C(Nc1ccc(-c2nnc(-c3ccccc3)o2)cc1)C1CCCO1` (centres undefined), the inhibition was -0.52%.

`Cc1ccsc1C(=O)N[C@@H](C)c1nnc2ccccn12`: the inhibition is 110% (active).

Take `COc1ccc(NC(=O)N2CCC(Cc3ccccc3)CC2)cc1`: the inhibition was 23.6% (active).

Consider `Cc1coc2c1c(C)cc1oc(=O)c(CC(=O)NCC(=O)N[C@H](C(=O)O)C(C)C)c(C)c12`, for which the inhibition is 49.8% (active).

For `CC(OC(=O)c1ccccc1NCCO)C(=O)Nc1ccnn1C(C)C` (centres undefined), the inhibition is 83.3% (active).

For the compound `COCCCNC(=S)N(CCN(C)C)Cc1cc2cc3c(cc2[nH]c1=O)OCCO3`, the inhibition was 41% (active).

In the case of `CCOc1c2ccc(C(=O)NCc3ccc4c(c3)OCO4)cc2nn1C`, the inhibition is 68.1% (active).

`c1ccc(Cc2c(-c3ccco3)nc3c4ccccc4ccn23)cc1`: the inhibition is 95.6% (active).

`COc1ccc(-c2cc(C(=O)N(C)Cc3ccccc3)c3ccccc3n2)cc1`: the inhibition was -2.5%.

As for `CN(CCOc1ccccc1)C(=O)c1cc(-c2ccco2)nc2ccccc12`, the inhibition is -2.35%.

Take `COCCCn1c(CCC(=O)O)ccc1-c1ccc(F)cc1`: the inhibition is 43.6% (active).

Consider `Cc1ccc(-c2nc3ccccc3[nH]c2=O)cc1`, for which the inhibition is 61.1% (active).

With `CCN1CCc2c(C#N)c(NCc3ccccc3)nc(NCCO)c2C1`, the inhibition was 139% (active).

Consider `Cc1c(CCC(=O)O)c(=O)oc2cc(OCc3ccc(Br)cc3)ccc12`, for which the inhibition was 1.56%.

`COC(=O)c1cc(-c2cccs2)nc2ccccc12`: the inhibition is 96.2% (active).

Turning to `N#Cc1c(N)n(CCOC(=O)c2ccc(Cl)cc2)c2nc3ccccc3nc12`, the inhibition was 27.5% (active).

On to `CCOC(=O)NN1C(=O)c2ccccc2NC1c1cccc(O)c1` (centres undefined), for which the inhibition was 100% (active).

Regarding `CS(=O)(=O)Nc1ccc(C2=NN(S(C)(=O)=O)C(c3cccs3)C2)cc1` (centres undefined), the inhibition is -3.93%.

In the case of `NC(=O)C1CCN(C(=O)COc2ccc3c4c(c(=O)oc3c2)CCC4)CC1`, the inhibition was -5.33%.

Regarding `Cc1ccc(C2Nc3cccc4cccc(c34)N2)cc1`, the inhibition is 137% (active).

As to `CCC(=O)Nc1ccc2nn(-c3ccc(F)cc3)nc2c1`, the inhibition was 70% (active).

For the compound `CCOC(=O)c1c(-c2ccccc2)oc2ccc(OCC(N)=O)cc12`, the inhibition is 126% (active).

Take `Cn1c(-c2ccco2)nc2cc3ccccc3cc21`: the inhibition is 36.5% (active).

For `CC(C)=NN1C(=O)c2ccccc2NC1(C)C`, the inhibition is 121% (active).

Consider `CC(C)n1ncc2c(C(=O)NCc3ccccc3CN(C)C)cc(C3CC3)nc21`, for which the inhibition is 108% (active).

Consider `COc1ccc2nc(-c3ccccn3)ccc2c1`, for which the inhibition was 93.8% (active).

Turning to `COC(=O)c1noc(C)c1-c1ccnn1C(=O)c1ccc(Cl)cc1`, the inhibition was 38.9% (active).

In the case of `CC(C)(C)Nc1c(-c2cccs2)nc2ccccn12`, the inhibition was 114% (active).

For the compound `Cc1cc(C)nc(SCc2cn3c(C)cc(C)nc3n2)n1`, the inhibition is 69.3% (active).

For `CC(=O)N1CCN(C(=O)c2cc(-c3ccc(Cl)s3)nc3ccccc23)CC1`, the inhibition was -3.53%.

As for `COc1ccc(-c2ccc(C(=O)NC(C)C)c3occc23)c(C)c1`, the inhibition was 86.3% (active).

Regarding `N#Cc1c(N2CCCCC2)nc(N)c2c(N)nc(SCC(=O)O)cc12`, the inhibition is 8.17%.

Regarding `Cn1nc(-c2ccc(Cl)cc2)c2cc(C(=O)NCc3ccco3)sc21`, the inhibition is 33.3% (active).

Turning to `Cc1cc(C)cc(NC(=O)CSc2ccccc2)c1`, the inhibition is 58.2% (active).

On to `Cc1ccc(NC(=O)CN(C)C(=O)COC(=O)c2nccnc2N)cc1`, for which the inhibition was -3.67%.

On to `O=C(O)c1cccnc1Sc1ncnc2sc3c(c12)CCC3`, for which the inhibition was 47.7% (active).

`COc1ccc(CNC(=O)c2c[nH]c3c(OC)cc(OC)cc3c2=O)cc1`: the inhibition is -3.81%.

Consider `Cc1cc(=O)oc2c1ccc1ccccc12`, for which the inhibition was 71.6% (active).

With `COc1ccc2c(c1)cc1n2CCN=C1NN`, the inhibition was 89.8% (active).

On to `CCOC(=O)c1cc2cc(C)ccc2[nH]1`, for which the inhibition is 42.5% (active).

As to `COCc1cc(=O)oc2cc(NS(=O)(=O)c3ccc(C)cc3)ccc12`, the inhibition was 51.2% (active).

In the case of `CC(=O)N1C(=O)/C(=C2\SC(=S)N(NC(=O)c3ccc(O)cc3)C2=O)c2ccccc21`, the inhibition is -2.52%.

For the compound `CCSc1nnc(-c2cc3c(s2)-c2ccccc2CC3)o1`, the inhibition is 53.8% (active).

In the case of `CCCC1OC23CCCCC2C(C#N)(C#N)C1(C#N)C(=N)O3` (centres undefined), the inhibition was -5.15%.

As to `c1cc(-c2ccc3[nH]ccc3c2)n2ccnc2c1`, the inhibition is 62.4% (active).

`c1ccc2c(NC3C4CC5CC(C4)CC3C5)nc(N3CCOCC3)nc2c1` (centres undefined): the inhibition is 95.8% (active).

As to `Cc1cc(OCc2cc(C(=O)O)oc2C)c2c3c(c(=O)oc2c1)CCCC3`, the inhibition was 89.5% (active).

As to `O=C(CN1C(=O)c2cccc3cccc(c23)C1=O)N1CCCCC1`, the inhibition was 53.9% (active).

Regarding `COC(=O)c1c(C)c(C)nc(N)c1C#N`, the inhibition is 49.5% (active).

As for `CC1(C)Cc2c(C#N)c(SCc3nc4ccccc4[nH]3)nc(N3CCOCC3)c2CO1`, the inhibition is -4.7%.

With `COCCN(CCOC)c1nc(N)c2c(N)nc3c(c2c1C#N)CC(=O)N3Cc1ccc(Cl)cc1`, the inhibition was 79% (active).

As to `Cc1nn(-c2ccccc2)nc1C(=O)OCC(=O)N1CCCCC1C` (centres undefined), the inhibition is -3.64%.

Turning to `CCCc1cc(=O)n2[nH]c(C)c(-c3ccc(Cl)cc3)c2n1`, the inhibition was 108% (active).

Take `Nc1nc2n(n1)C(c1ccco1)CC(c1ccc(Cl)c(Cl)c1)N2` (centres undefined): the inhibition is 199% (active).

For `CCN(C(=O)Nc1cccc2ccccc12)c1ccccc1`, the inhibition was 118% (active).

For the compound `Cc1cc(S(=O)(=O)c2cc3ccc(O)c(C)c3oc2=O)ccc1F`, the inhibition is 40.8% (active).

With `O=C(Nc1ccc2nccnc2c1)c1ccco1`, the inhibition was 515% [above what the read-out allows, likely interference] (active).

On to `COC(=O)c1c(-c2ccsc2)oc2ccc(-c3cc(OC)c(OC)c(OC)c3)cc12`, for which the inhibition is -4.81%.

Regarding `CC1(C(=O)NCc2ccc(F)c(F)c2)Cc2c(-c3ccc4c(c3)OCO4)ccnc2O1` (centres undefined), the inhibition was 108% (active).

As for `CC(C)(C)NC(=O)COc1ccc(CNc2ccc3[nH]c(=O)[nH]c3c2)cc1`, the inhibition is 2.64%.
